According to PubChem BioAssay AID1259343 (VanderVen Lab, College of Veterinary Medicine, Cornell …, 2017):
In all, about 6,200 compounds went through this assay and about 2,900 (47%) were called active. No stated cut-off is given here; in the data, active means inhibition above about 50%; inactive means the rest. The set was probably picked from earlier hits. The list shows a part of the results.

assay: Mycobacterium tuberculosis growth inhibition, primary screen (AID 1259343); conditions: inhibition: at 10 µM, active compounds read high; outcome: 10 uM

Row | SMILES | inhibition
1 | COc1cccc(-c2cnnc(NCCc3ccccc3F)n2)c1 | 19.2% (inactive)
2 | CC1CCN(S(=O)(=O)NC(C)c2ccc(F)cc2)CC1 (stereo unspecified) | 17.4% (inactive)
3 | O=C(Nc1ncc(SCCN2CCCC2)s1)[C@]1(c2ccc(S(=O)(=O)C3CC3)cc2)C[C@H]1C1CCCCC1 | 17.1% (inactive)
4 | Fc1ccc(OCc2nnc3sc(C4CC4)nn23)cc1 | 67% (active)
5 | Cc1cc(=O)[nH]c(-n2nc(C)cc2NC(=O)c2snnc2C)n1 | 99.6% (active)
6 | Cc1cc(NC(=O)Cc2cc(-c3ccc4c(c3)CC(C)O4)on2)no1 (stereo unspecified) | 34.1% (inactive)
7 | Cc1cc(NC(=O)COc2ccc(C3=CCN(C(N)=O)CC3)cc2)ccc1Br | -21.6% (inactive)
8 | CC(C)(C)c1cc2nc(C(=O)O)cc(-c3cccc(C(F)(F)F)c3)n2n1 | 43.3% (inactive)
9 | Cc1cc(=O)[nH]c(-n2nc(C)cc2NC(=O)/C=C/c2ccc3c(c2)OCO3)n1 | 101% (active)
10 | Nc1nccnc1C(=O)Nc1ccc(SC2CCCC2)cc1 | 80% (active)
11 | O=C1N(c2ccccc2)C(c2ccco2)C1(F)F (stereo unspecified) | 40.3% (inactive)
12 | COCCNC(=S)NN=Cc1cccs1 | 38.1% (inactive)
13 | O=C(NC12CC3CC(CC(C3)C1)C2)c1cccs1 | 98.1% (active)
14 | Cc1ccc(-c2nc(C)sc2CC(=O)NC(C)C2CC2)cc1 (stereo unspecified) | 33.3% (inactive)
15 | CC(=NNC(=S)NC(C)C)c1ccc(C(C)(C)C)cc1 | 5.89% (inactive)
16 | COC(=O)CCc1nnc(NS(=O)(=O)c2ccc(C)c(C)c2)s1 | 48.8% (inactive)
17 | Cc1cccc(C)c1Cn1c(C)c(C(=O)NCc2ccc(Cl)c(Cl)c2)sc1=O | 16.1% (inactive)
18 | NC(=S)Nc1ccc(F)c(Cl)c1 | 4.04% (inactive)
19 | NC(=O)c1ccc(Cn2nc(-c3cccs3)oc2=O)cc1 | 14.6% (inactive)
20 | CC(C)(C)C(=O)COC(=O)CNC(=O)c1ccccc1 | 93.8% (active)
21 | Cn1ccc(NC(=O)c2cc3c(s2)CCC(C(C)(C)C)C3)n1 (stereo unspecified) | 49.2% (inactive)
22 | Cc1cc(C2=NNC(=NCC3CCCO3)SC2)c(C)n1Cc1cccs1 (stereo unspecified) | 23.6% (inactive)
23 | O=C(CSc1ncnc2sc3c(c12)CCCC3)N1CCOCC1 | 102% (active)
24 | CN(Cc1ccc2nsnc2c1)Cc1nc(-c2ccc3c(c2)OCO3)no1 | 84.1% (active)
25 | C(=Nn1c(-c2ccccc2)csc1=NC1CCCCC1)c1ccccn1 | -31.1% (inactive)
26 | N#Cc1c(NC(=O)c2ccc([N+](=O)[O-])s2)sc2c1CCCC2 | 99.4% (active)

Row | SMILES | inhibition
27 | COCCN=c1scc(-c2ccc(OC(F)F)cc2)n1N=CC1CC2C=CC1C2 (stereo unspecified) | 101% (active)
28 | COc1ccc(NC(=O)c2sc(=O)n(Cc3cccc(F)c3)c2C)cc1 | 60.5% (active)
29 | COc1ccc(CN(C)C(=O)Nc2ccc(C)cc2)c(OC)c1 | -33.2% (inactive)
30 | COc1ccc(-c2cc(C(F)(F)F)nc(S(C)(=O)=O)n2)cc1 | 101% (active)
31 | CCC(=O)Nc1sc2c(c1-c1nc3ccccc3s1)CCN(C(C)C)C2 | 100% (active)
32 | Cc1nc(C(F)(F)F)ccc1C(=O)NC1CC2CC1C1CCCC21 (stereo unspecified) | 32.9% (inactive)
33 | CCc1cc(=O)[nH]c(-n2nc(C)cc2NC(=O)C(C)C)n1 | 101% (active)
34 | O=C(Nc1ccc(-c2ccccc2)cc1Cl)C1CC1 | 92.4% (active)
35 | O=C(CSc1nnc(Cc2ccccc2)o1)c1ccc2ccccc2c1 | 67.7% (active)
36 | COc1ccc(CC(=O)Nc2cc(C)nn2-c2nc3c(c(=O)[nH]2)CCC3)cc1OC | 101% (active)
37 | c1ccc(CSc2ncnc3c2nnn3Cc2ccccc2)cc1 | -43.1% (inactive)
38 | Cc1ccc(-c2nc(COC(=O)c3cc(Cl)c[nH]3)cs2)cc1 | 34.1% (inactive)
39 | CN(C)c1cc(C(=O)NCc2ccc(Cl)s2)ccn1 | -1.2% (inactive)
40 | CCCCN=C1NN=C(C23CC4CC(CC(C4)C2)C3)C(C)S1 (stereo unspecified) | 82.7% (active)
41 | Cc1ccc(C2(CCN)CCOC(C(C)C)C2)cc1 (stereo unspecified) | 80.7% (active)
42 | COc1ccc(O)c(C=Nc2ccc3c(c2)OCO3)c1 | 65.5% (active)
43 | Nc1c(C=C2C=C([N+](=O)[O-])C=C(Br)C2=O)c(=O)nc2sc(-c3ccccc3)nn12 | 45.7% (inactive)
44 | NC(N)=NN=CC(Cl)=Cc1ccccc1 | 85.8% (active)
45 | COc1ccc(-c2ccc(=O)n(Cc3ccccc3C)n2)cc1 | 27.4% (inactive)
46 | COc1cccc(C=CC(=O)c2cccc(N3CCOCC3)c2)c1 | 44.4% (inactive)
47 | O=c1cc(C(F)(F)F)c2ccc(OS(=O)(=O)c3ccc(F)c(F)c3)cc2o1 | 1.62% (inactive)
48 | N[C@@H](CO)C(=O)Nc1ccc(Cc2ccccc2)cc1 | 89.6% (active)
49 | O=C1NC(=S)SC1=Cc1c(F)cccc1Cl | 83.6% (active)
50 | CCc1nc(C)c(-c2nc(CCc3ccccc3)no2)s1 | 49.3% (inactive)
51 | Cc1cccc(-c2ccc(NC(=O)C3CCN(C(=O)c4ccc(F)cc4)CC3)cc2)c1 | 81.5% (active)
52 | Nc1ccc2oc(=O)ccc2c1 | 77.1% (active)

Row | SMILES | inhibition
53 | CN(Cc1cccnc1)c1ccc2c(-c3ccccc3F)noc2n1 | 90.6% (active)
54 | CCC(C)(C)C1CCc2sc3ncnc(NCCN4CCOCC4)c3c2C1 (stereo unspecified) | 85% (active)
55 | COc1cccc(Oc2cncnc2-c2ccc(OC)cc2O)c1 | 76.5% (active)
56 | COC(=O)c1ccc(Nc2ccc(OCC3CCCO3)cc2)nn1 (stereo unspecified) | 93.6% (active)
57 | COc1ccc(-n2ccnc(SCc3ccc(F)cc3)c2=O)cc1 | 76.6% (active)
58 | CN(CC1Cc2ccccc2O1)C(=O)c1cc(COc2ccc3ncccc3c2)on1 (stereo unspecified) | 35.5% (inactive)
59 | O=C(NCCc1cccs1)C(=O)NCc1cccc(F)c1 | 45.4% (inactive)
60 | CCCCCNC(=O)C1CCN(C(=O)c2oc3ccc(Cl)cc3c2C)CC1 | 29.4% (inactive)
61 | O=C1CCCN1CCC1CCN(Cc2nc(-c3ccc(Cl)cc3)no2)CC1 | 74% (active)
62 | Oc1ccccc1Oc1ccc(Oc2ccccc2O)cc1 | 25.7% (inactive)
63 | Cc1oc(-n2cccc2)c(C#N)c1C(=O)NC1CCC(C)CC1 (stereo unspecified) | 77.2% (active)
64 | CN(Cc1ccc(-c2ccc(Cl)cc2)o1)C(=O)CNC(=O)c1ccccc1 | 72.2% (active)
65 | CNS(=O)(=O)Cc1ccc(CNc2ccc(C(F)(F)F)cn2)cc1 | 50.3% (active)
66 | O=c1c(C2OCC3(CO2)CC2C=CC3C2)coc2ccccc12 (stereo unspecified) | 35.6% (inactive)
67 | OCC1(CCc2ccccc2)CCCN(c2ncnc3sccc23)C1 (stereo unspecified) | 22.8% (inactive)
68 | CN(CCOc1ccccc1)C(=O)c1cc(COc2c(F)cccc2F)on1 | 84.2% (active)
69 | COCCCn1c(-c2ccc(C)cc2)nc2oc3ccccc3c(=O)c2c1=O | 9.29% (inactive)
70 | Cc1noc(-c2ccc(N3CC[C@@H](c4ccc5c(c4)OCO5)[C@H](O)C3)nc2)n1 | 12.9% (inactive)
71 | CCOc1ccc2ccccc2c1C(=O)Nc1cc(C)nn1-c1nc(CC)cc(=O)[nH]1 | 101% (active)
72 | Brc1ccccc1-c1nnc(SCc2ncc(-c3ccccc3)o2)o1 | -4.92% (inactive)
73 | Clc1ccc(-c2noc(CSc3ccc(Br)cc3)n2)cc1 | 66.5% (active)
74 | Cc1cc(=O)[nH]c(-n2nc(C)cc2NC(=O)c2cccc([N+](=O)[O-])c2C)n1 | 100% (active)
75 | O=C1c2cccc(O)c2CCN1Cc1ccc(Cl)cc1 | 58% (active)
76 | COc1cccc(-c2ccccc2NC(=O)C2CCN(CCC(C)c3ccc(C)o3)CC2)c1 (stereo unspecified) | 80.1% (active)
77 | O=C(CSc1ccc2nc(-c3ccccc3)cn2n1)c1ccccc1 | 65.7% (active)
78 | COC(=O)c1sccc1NS(=O)(=O)c1cc(Cl)cc(Cl)c1 | 7.22% (inactive)

Row | SMILES | inhibition
79 | O=C(COc1ccc([N+](=O)[O-])cc1)NCC1CCCCC1 | -9.56% (inactive)
80 | CCOc1ccc(-c2nc(CN3N=NC4C(=O)N(c5ccc(C)c(Cl)c5)C(=O)C43)c(C)o2)cc1 (stereo unspecified) | 20.2% (inactive)
81 | FC(F)(F)c1ccc(-c2nc(CSc3nc4cc(Cl)ccc4o3)cs2)cc1 | 87.2% (active)
82 | O=C(Nn1cc([N+](=O)[O-])cn1)c1cccc(COc2ccc(Br)cc2)c1 | 78.8% (active)
83 | CCOC(=O)C1(CCCc2ccccc2)CCN(C(=O)CC2=CCCCC2)CC1 | 16.7% (inactive)
84 | CC(C)c1ccc(/C=N\Nc2ncnc3nc[nH]c23)cc1 | 58.7% (active)
85 | O=c1[nH]c2sc3c(c2c2ncnn12)CCCC3 | -17.8% (inactive)
86 | CC(C)Cn1ccnc1NC(=O)c1cccc(C(F)(F)F)c1 | 52.5% (active)
87 | COc1cccc(-c2cc3c(Nc4ccc5c(c4)OCCO5)nccc3n2C)c1 | 61.1% (active)
88 | C#CCOc1cccc(NC(=O)CSC2CCS(=O)(=O)C2)c1 (stereo unspecified) | 84.6% (active)
89 | O=C(Nc1ccc2c(c1)CCC2)C1CCN(C(=O)OCC(F)(F)F)CC1 | 49.5% (inactive)
90 | Cc1nnc(NCCC23CC4CC(CC(C4)C2)C3)c(C#N)c1C | 50.3% (active)
91 | CCOc1ccc2nc(NC(=O)c3ccc(C)o3)sc2c1 | 25.2% (inactive)
92 | O=C1[C@H]2C(c3ccccc3)=NN(c3ccccc3)[C@H]2C(=O)N1c1ccccc1 | 73% (active)
93 | Cc1nc(CNc2ccc3c(c2)CCN3C(=O)OC(C)(C)C)cs1 | 29.2% (inactive)
94 | CC(C)Cc1nc(CS(=O)(=O)C/C=C/c2ccccc2)no1 | 43.6% (inactive)
95 | Cc1cc(C)c(-c2nc(NC(=O)C3=COCCO3)sc2C)cc1C | 11.4% (inactive)
96 | CCCCNC(=O)c1cc2sc3ccccc3c2s1 | 101% (active)
97 | COc1ccc(-c2ccc(C(=O)N3CCC(C(N)=O)C3)c(F)c2)cc1 (stereo unspecified) | 69.6% (active)
98 | CCn1cnnc1CCNS(=O)(=O)NCc1ccccc1 | -1.72% (inactive)
99 | CCN1CCc2c(sc(NC(=O)c3ccco3)c2-c2nc3ccccc3s2)C1 | 87.1% (active)
100 | CC(C)(C)c1ccc2c(c1)OCC(C(=O)Nc1nc(-c3ccncc3)cs1)O2 (stereo unspecified) | 84.6% (active)
101 | Nc1nc(-c2ccc3c(c2)OCO3)cs1 | -28.1% (inactive)
